From PubChem BioAssay
Compounds with a hit are over-represented: about 4.7% of the library has one in this group of screens.
rCAG RNA binder: binders of r(CAG) RNA repeats, primary screen, biochemical, fluorescence; AID 651821, 2012; r(CAG) RNA repeat, TO-PRO-1 dye displacement fluorescence; 1.3% of 370,000 active; inhibition, % at 3 µM;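 active = inhibition above the plate cutoff, the mean of all test compounds on that plate plus 3 SD, cut at about 35% in these data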;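 also: 0% = DMSO alone and 100% = 100 µM mitoxantrone as full dye displacement; higher means more dye released from RNA so lower well fluorescence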
KLK7 zymogen act: proKLK7 zymogen activators, primary screen, biochemical, fluorescence intensity; purified proKLK7, EDANS-DABCYL substrate fluorescence; 100% is mature enzyme control, 0% vehicle; activation, % at 7 µM; 0.9% of 370,000 active; AID 652039, 2013;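 active = activation above the mean of all tested compounds plus 3 SD, computed per campaign excluding outliers beyond control limits, cut at about 13% in these data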
ADAM10 inh: human ADAM10 inhibitors, primary screen, biochemical, QFRET, HTS; Disintegrin and metalloproteinase domain-containing protein 10 (Homo sapiens), O14672; inhibition, % at 7 µM; 0.62% of 370,000 active; AID 720582, 2013; recombinant ADAM10, EDANS/DABCYL FRET peptide cleavage, 3 h;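 active = inhibition above a per-campaign cutoff equal to the mean of compounds falling between control-based bounds plus 3 SD, cut at about 20% in these data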;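 also: 0% = DMSO wells while the 100% control is not disclosed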
MPTP block: mitochondrial permeability transition pore inhibitors, primary screen, biochemical, isolated mouse mitochondria, absorbance | Ca2+ swelling absorbance, 30 min | 1.4% of 360,000 active | inhibition, % at 10 µM;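 active = inhibition of 50% or more, scaled per plate between neutral and stimulator controls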;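 also: 0% = DMSO wells given calcium and 100% = 1 mM EGTA wells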
DSG3 Ab inh: inhibitors of pemphigus antibody binding to DSG3, primary screen, biochemical, bead-based, flow cytometry, scFv-GFP; Desmoglein-3 (Homo sapiens), P32926; DSG3-coupled beads, scFv-anti-DSG3-GFP binding; stronger effect = lower value; binding (percent of control), % at 10 µM; 0.48% of 310,000 active;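 active = binding more than 3 SD below its plate's average and above zero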;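 also: hits lower antibody fragment binding to DSG3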
ADAM17 inh: ADAM17 inhibitors, primary screen, biochemical, QFRET. Disintegrin and metalloproteinase domain-containing protein 17 (Homo sapiens), P78536. recombinant ADAM17, EDANS/DABCYL FRET peptide cleavage. 0.83% of 370,000 active. inhibition, % at 6.95 µM;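 active = inhibition above the mean of compounds lying between control limits plus 3 SD, set per campaign, cut at about 8.5% in these data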;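 also: 0% = DMSO-only wells as the low control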
Target sequence (P78536 215-824 limits assumed): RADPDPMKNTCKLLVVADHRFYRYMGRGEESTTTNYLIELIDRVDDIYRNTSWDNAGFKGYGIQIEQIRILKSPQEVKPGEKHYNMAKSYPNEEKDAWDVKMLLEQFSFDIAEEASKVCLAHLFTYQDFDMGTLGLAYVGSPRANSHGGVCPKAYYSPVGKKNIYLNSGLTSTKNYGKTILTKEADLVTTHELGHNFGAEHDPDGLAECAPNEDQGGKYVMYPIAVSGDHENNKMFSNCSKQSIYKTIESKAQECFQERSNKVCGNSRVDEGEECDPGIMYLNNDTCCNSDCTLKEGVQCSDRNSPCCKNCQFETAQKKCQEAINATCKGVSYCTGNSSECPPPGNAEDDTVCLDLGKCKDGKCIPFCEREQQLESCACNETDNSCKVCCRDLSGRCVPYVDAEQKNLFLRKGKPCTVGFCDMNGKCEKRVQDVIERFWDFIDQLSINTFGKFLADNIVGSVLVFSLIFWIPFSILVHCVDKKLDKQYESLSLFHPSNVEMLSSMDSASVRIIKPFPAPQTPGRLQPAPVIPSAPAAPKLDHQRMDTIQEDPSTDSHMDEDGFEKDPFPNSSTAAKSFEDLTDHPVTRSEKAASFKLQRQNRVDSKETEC
Active calls of the source: *; i = inactive; . = not tested or not shown; ! = not confirmed by another sample.

SMILES | rCAG RNA binder | KLK7 zymogen act | ADAM10 inh | MPTP block | DSG3 Ab inh | ADAM17 inh
CCc1ccc(C(=O)Nc2ccc(S(=O)(=O)Nc3nc(C)cc(C)n3)cc2)o1 | 9 | 0 | -3 | 0 | 35* | -4
Nc1nc2ccc([N+](=O)[O-])cc2[nH]1 | 2 | 0 | 5 | -1 | 88 | -5
COC(=O)c1ccc(C2NC(=S)N(c3ccccc3)C(C)=C2C(=O)Nc2ccccc2OC)cc1 (stereo not drawn) | 2 | 0 | 6 | 1 | -8.8* | -1
O=C(NCc1ccccc1)[C@H]1CCCN1C(=O)[C@H]1CCCN1C(=O)N1CCCCC1 | 2 | 0 | 15 | . | . | 2
CCOc1ccc(CSCCNC(=S)Nc2ccc(OC)cc2)cc1 | -2 | 0 | 5 | 17 | 111 | 2
O=C(CN1C(=O)N/C(=C\c2ccccc2OCc2ccc(C(=O)O)cc2)C1=O)Nc1ccccc1F | 47* | 0 | -8 | 0 | 115 | -3
Clc1ccccc1C1=CC(c2ccco2)n2ncnc2N1 (stereo not drawn) | -2 | 9 | -460 | 3 | . | -122
C/C=N/NC(=O)c1cc(Br)ccc1O | 7 | 1 | -53 | 1 | 102 | -17
COC(=O)[C@]12CCCCC=C1N(Cc1ccc(Cl)cc1Cl)C(=O)[C@H](CC(=O)NCCCN1CCCC1=O)C2 | 4 | 0 | -8 | -1 | . | -1
CC(NC(=O)c1ccc(NC(=O)CC2SC(N3CCCC3)=NC2=O)cc1)c1ccccc1 (stereo not drawn) | 1 | 0 | -4 | 0 | 98 | 1
Clc1ccc(C=Cc2ccccn2)cc1 | 1 | 0 | -9 | 2 | 93 | -3
CCCCCCCCN1C(=O)[C@@H](CC(=O)N2CCC(c3ccccc3)CC2)C[C@@]2(C(=O)OC)C1=C[C@H](COCc1ccccc1)O[C@@H]2C | 7 | 0 | 8 | . | . | 0
N=C1/C(=C/c2ccc(-c3cccc(C(=O)O)c3)o2)C(=O)N=C2SC=C(c3ccccc3)N12 | 81* | -1 | -25 | 3 | 56 | -10
Nc1cc2ccncc2c2ccccc12 | 0 | 103* | i | 0 | 94 | -474
COC(=O)[C@]1(C)N[C@H](CN(C)C(=O)Nc2ccc(OC)cc2)[C@@H]2C(=O)N(C)C(=O)[C@@H]21 | 0 | 0 | 5 | -4 | 80* | 0
O=C(CNc1cc(S(=O)(=O)N2CCOCC2)ccc1N1CCCC1)Nc1ccc(Cl)cc1F | -1 | 0 | -4 | 1 | 96 | -3
CCOC(=O)CCc1c(C)c2ccc(O)cc2oc1=O | 3 | 45* | i | 0 | 102 | i
Cc1ccc(S(=O)(=O)N(CC(=O)N=Nc2c(O)[nH]c3ccccc23)c2cccc(C)c2)cc1 | 16 | -1 | 17 | 10 | 85* | 7
Cc1cc(CNC(=O)c2cccc3c2C(=O)c2ccc(-c4ccc(F)cc4OCc4ccccc4)cc2S3(=O)=O)c(C(F)(F)F)o1 | 43* | 0 | 1 | 2 | 90 | -3
CCCn1c(NC(=O)c2ccc(Br)cc2)nc2ccccc21 | 1 | 0 | -2 | 4 | 85* | -3
C[c-]1[c-](C)[c-](C)[c-](C)[c-]1C.[Fe].c1cc2nccc(N3CCCC3)[c-]2c1 (stereo not drawn) | 9 | 1 | -18 | 3 | 80*! | -6
CCc1ccccc1N=Nc1c(N)[nH]n(-c2ccccc2)c1=O | 15 | 1 | 9 | . | . | 3
COc1ccc2cc(-c3cc(C(=O)OCC(=O)NC4CCS(=O)(=O)C4)c4ccccc4n3)ccc2c1 (stereo not drawn) | 7 | -4 | -82 | 2 | 4.6* | -23
CCOc1ccc(-n2ccc(=O)c(C(=O)Nc3ccc(S(=O)(=O)Nc4nccs4)cc3)n2)cc1 | 68* | 9 | -48 | 0 | 101 | -16
OCCCNC(=S)Nc1ccc(Oc2ccccc2)cc1 | 3 | 0 | 12 | 2 | 101 | -1
SMILES | rCAG RNA binder | KLK7 zymogen act | ADAM10 inh | MPTP block | DSG3 Ab inh | ADAM17 inh
COc1ccc(CCn2c(=S)[nH]c3ccc(N4CCOCC4)cc3c2=O)cc1OC | 0 | -3 | -17 | -2 | 102 | -12
O=C(CSc1nccc(-c2cccs2)n1)Nc1cccc(Cl)c1 | 4 | 0 | 4 | 10 | 103 | 1
CCCOC(=O)CSc1nc(N)c(C#N)c(CC)c1C#N | -4 | 0 | -21 | 0 | 13* | -4
O=C(CCc1nc2ccccc2c(=O)[nH]1)OCc1ccc(-c2ccccc2)cc1 | -2 | 0 | -3 | 4 | 7.9* | -2
COC1=C(NCc2ccc3c(c2)OCO3)C(=O)C(OC)=C(NCc2ccc3c(c2)OCO3)C1=O | 5 | -5 | -11 | 1 | -15* | 0
Cc1cccc(NC(=O)CSc2nnc(-c3ccco3)c(-c3ccco3)n2)c1 | 42* | -1 | -3 | 0 | 100 | -4
COc1ccc(OCCn2cnc3ccccc32)cc1 | -5 | 0 | 3 | 2 | 109 | 1
CN1c2ccsc2C(O)=C(C(=S)Nc2ccc(F)c(Cl)c2)S1(=O)=O | 67* | -2 | -26 | 45 | 103 | -12
O=C(CCCSc1nc(-c2ccco2)cc(C(F)(F)F)n1)Nc1ccc2c(c1)OCO2 | 6 | 0 | 26* | 1 | 105 | 5
COC(=O)c1ccc(NC(=O)C2CC(=O)N(c3ccc(C)cc3)C2)cc1 (stereo not drawn) | -6 | 0 | 2 | -1 | -25* | -2
Cc1ccc(-n2sc3ccccc3c2=O)cc1S(=O)(=O)N1CCCCC1 | 24 | 0 | 13 | 41 | 12* | 4
O=C(Nc1ccc(Oc2ccccc2)cc1)c1ccc(Cn2c(=O)[nH]c3ccsc3c2=O)cc1 | 12 | 0 | -8 | -2 | 51* | 3
Cc1cccc2cc(CN(C(=O)c3cccc([N+](=O)[O-])c3)C(C)C)c(=O)[nH]c12 | 2 | 0 | 1 | 0 | 59* | -1
Cc1c(-c2nc3ccccc3[nH]2)cnn1C | 1 | 0 | 3 | -1 | . | 0
Cc1ccccc1NC(=S)NCc1ccco1 | 3 | 1 | 5 | 0 | 101 | 4
CO[C@@]1(NC(=O)CSCC#N)C(=O)N2C(C(=O)O)=C(CSc3nnnn3C)CS[C@@H]21 | 52* | 1 | -7 | -3 | 106 | -8
C[C@@H]1ON(C)[C@H]2C[C@H]3c4[nH]c5c(-c6ccccc6)cccc5c4CCN3C[C@@H]12 | 7 | 2 | -118 | . | . | -21
O=C(c1ccc(Br)cn1)N1CCC(Oc2cccnc2)CC1 | 2 | 1 | 1 | . | . | 3
Clc1cccc(Nc2nc(N3CCOCC3)nc(N3CCOCC3)n2)c1 | -1 | 0 | -8 | 2 | 47* | 1
